{"source": "PubChem BioAssay AID778", "about": "(Sanford-Burnham Center for Chemical Genomics, 2007)", "note": "Out of some 96,000 compounds screened, about 20,000 (21%) were called active. The list is a sample of the results. Unmarked numbers belong to inactive results.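 Rule for the calls: active = CYP2C19 inhibition above a set limit at 5 µM in the primary screen (cut at about 50% in these data); inactive = the rest.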", "data": [{"target": "Cytochrome P450 2C19 (Homo sapiens) (UniProt P33261)", "sequence (P33261 whole entry, looked up)": "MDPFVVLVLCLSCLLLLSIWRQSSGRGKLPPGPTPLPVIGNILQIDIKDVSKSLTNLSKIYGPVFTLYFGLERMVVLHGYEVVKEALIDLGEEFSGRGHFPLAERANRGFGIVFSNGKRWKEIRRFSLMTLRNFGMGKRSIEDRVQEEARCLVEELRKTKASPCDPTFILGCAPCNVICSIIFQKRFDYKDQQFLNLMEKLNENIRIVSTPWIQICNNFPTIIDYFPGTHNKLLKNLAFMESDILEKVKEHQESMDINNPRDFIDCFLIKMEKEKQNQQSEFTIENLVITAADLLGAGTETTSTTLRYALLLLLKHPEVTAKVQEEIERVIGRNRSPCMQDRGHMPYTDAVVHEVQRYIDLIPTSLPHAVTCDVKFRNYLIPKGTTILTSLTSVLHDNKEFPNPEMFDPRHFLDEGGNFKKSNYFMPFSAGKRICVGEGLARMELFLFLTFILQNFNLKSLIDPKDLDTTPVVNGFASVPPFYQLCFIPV", "assay": "blockers of cytochrome P450 2C19 activity – biochemical, luminescence, ADME assay, primary screen (AID 778);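 note: plate controls were negative control wells for no effect and 2.5 mM tranylcypromine positive control for full effect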", "conditions": "CYP2C19 Supersomes, luciferin-H EGE luminescence, 30 min; at 5 µM; active compounds read high", "values": [{"smiles": "O=C1C(=O)N(c2ccccc2)c2ccccc21", "inhibition": "2.6%"}, {"smiles": "COCCCNC(=O)c1c(F)c(F)c(F)c(F)c1F", "inhibition": "2.1%"}, {"smiles": "COCCCn1c(CCC(=O)O)ccc1-c1ccc(F)cc1", "inhibition": "96.9% (active)"}, {"smiles": "O=C(CSc1c2c(nc3ccc(Cl)cc13)CCCC2)NCc1ccco1", "inhibition": "29%"}, {"smiles": "c1ccc(-c2nccc(-c3ccc(-n4cnc5ccccc54)cc3)n2)nc1", "inhibition": "11.7%"}, {"smiles": "O=C(Nc1c(-c2ccccc2)nc2c(Br)cc(Br)cn12)c1ccco1", "inhibition": "5.9%"}, {"smiles": "COc1ccc(C(=O)Nc2nncs2)c(OC)c1", "inhibition": "-14.8%"}, {"smiles": "CSCCC1NC2(C(=O)Nc3ccc(Cl)cc32)[C@@H]2C(=O)N(C3CCCC3)C(=O)[C@H]12", "note": "(stereo partly drawn)", "inhibition": "73.6% (active)"}, {"smiles": "O=C1[C@@H]2C(Cc3ccc(O)cc3)NC3(C(=O)Nc4ccc(F)cc43)[C@@H]2C(=O)N1c1ccc(F)cc1", "note": "(stereo partly drawn)", "inhibition": "28.6%"}, {"smiles": "O=C(NCc1ccccc1Cl)c1csc2c1CCCCC2", "inhibition": "-2.1%"}, {"smiles": "COC(=O)c1sccc1NC(=O)CSc1ccccc1NS(=O)(=O)c1cc(Cl)ccc1Cl", "inhibition": "20.8%"}, {"smiles": "COc1cccc(-n2cc3c(c2-c2ccccc2)c(=O)n(C)c(=O)n3C)c1", "inhibition": "21%"}, {"smiles": "CNC(=O)NCCN1CCCC1=O", "inhibition": "-21.1%"}, {"smiles": "CS(=O)(=O)Nc1ccc(C(=O)N2CCCC2)cc1", "inhibition": "11%"}, {"smiles": "CCCOC(=O)c1cc2ccccc2oc1=O", "inhibition": "-6.9%"}, {"smiles": "CCOC(=O)N1CCN(C(=O)c2cc3c(ccc4ccccc43)oc2=O)CC1", "inhibition": "19.3%"}, {"smiles": "CS(=O)(=O)N1CCN(C(=O)c2cc3ccccc3oc2=O)CC1", "inhibition": "53.8% (active)"}, {"smiles": "CCCCOc1ccc(-c2nnc(-c3ccco3)o2)cc1", "inhibition": "31.4%"}, {"smiles": "CCOc1c(Cl)cc(/C=N/O)cc1OC", "inhibition": "7.6%"}, {"smiles": "Cc1ccc(NC(=O)CCN2CCc3ccccc3C2)cc1", "inhibition": "36.6%"}, {"smiles": "O=C(CN1CCOCC1)Nc1ccccc1", "inhibition": "6.4%"}, {"smiles": "Cc1ccc(NC(=O)CN2CCc3ccccc3C2)cc1", "inhibition": "98% (active)"}, {"smiles": "CCOc1ccc(S(=O)(=O)NCC2CCCO2)cc1", "note": "(stereo not drawn)", "inhibition": "86.4% (active)"}, {"smiles": "O=S(=O)(NCC1CCCO1)c1ccc2ccccc2c1", "note": "(stereo not drawn)", "inhibition": "92% (active)"}, {"smiles": "CCC(=O)Nc1ccc(S(=O)(=O)NCC2CCCO2)cc1", "note": "(stereo not drawn)", "inhibition": "45%"}, {"smiles": "CCOC(=O)Cn1c(=O)oc2cc(S(=O)(=O)NCC3CCCO3)ccc21", "note": "(stereo not drawn)", "inhibition": "-10.4%"}, {"smiles": "Cc1ccc(C(=O)O)cc1S(=O)(=O)NCC1CCCO1", "note": "(stereo not drawn)", "inhibition": "-0.9%"}, {"smiles": "Cc1cc(Cl)c(S(=O)(=O)NCC2CCCO2)cc1OCC(N)=O", "note": "(stereo not drawn)", "inhibition": "1%"}, {"smiles": "Cc1cc(Cl)c(S(=O)(=O)NCCC(=O)O)cc1OCC(N)=O", "inhibition": "-20%"}, {"smiles": "Cc1ccc(-n2ccc(=O)c(C(=O)O)n2)cc1", "inhibition": "-4%"}, {"smiles": "COc1ccc(OCC(=O)NN2Cc3ccccc3C2=N)cc1", "inhibition": "15.4%"}, {"smiles": "O=C(/C=C/c1ccccc1)N/C(=C/c1ccccc1)C(=O)Nc1ccccc1O", "inhibition": "17.4%"}, {"smiles": "CCCCCN(C(=O)NC(=O)Nc1ccccc1C)S(C)(=O)=O", "inhibition": "19.5%"}, {"smiles": "O=C1N(Cc2ccc3c(c2)OCO3)c2ccccc2C1(O)c1c[nH]c2ccccc12", "note": "(stereo not drawn)", "inhibition": "87.9% (active)"}, {"smiles": "CNC(=O)C1CC(=O)N(Cc2ccc3c(c2)OCO3)C(=Nc2ccc(F)cc2)S1", "note": "(stereo not drawn)", "inhibition": "21.9%"}, {"smiles": "Cc1nc2c(C(=O)NCc3ccc4c(c3)OCO4)c[nH]n2c(=O)c1Cc1ccccc1F", "inhibition": "3.2%"}, {"smiles": "Cc1cc(-n2nc(C)cc2C)n2ncc(-c3ccccc3)c2n1", "inhibition": "35%"}, {"smiles": "COc1ccc(OCC(=O)OCCN(C)C)cc1", "inhibition": "1.2%"}, {"smiles": "Cc1ccc(/C=N/NC(=O)C(NC(=O)c2ccccc2)c2n[nH]c(=O)c3ccccc23)cc1", "note": "(stereo not drawn)", "inhibition": "13.3%"}, {"smiles": "O=C(O)CSCC(=O)Nc1cccc(C(F)(F)F)c1", "inhibition": "-13.8%"}, {"smiles": "O=C(CN1CCN(c2ccc(F)cc2)CC1)Nc1cccc(C(F)(F)F)c1", "inhibition": "83.2% (active)"}, {"smiles": "O=C(CN1CCN(C(=O)c2ccco2)CC1)Nc1ccc(Cl)c(C(F)(F)F)c1", "inhibition": "42.2%"}, {"smiles": "Cc1ccccc1CSCCNC(=O)c1ccc(N(C)S(=O)(=O)c2ccccc2)cc1", "inhibition": "48.7%"}, {"smiles": "CCc1cc(C(c2ccccc2OC)N2CCOCC2)c(NC(=O)c2ccccc2)s1", "note": "(stereo not drawn)", "inhibition": "18.9%"}, {"smiles": "OCc1n[nH]c(CO)n1", "inhibition": "1.2%"}, {"smiles": "COc1cccc(-c2cc(C(=O)N/N=C/c3ccc(OC)c(COC(C)=O)c3)c3ccccc3n2)c1", "inhibition": "49.3%"}, {"smiles": "COc1ccc(/C=N\\NC(=O)c2sc(N)nc2C)cc1OC", "inhibition": "1.8%"}, {"smiles": "COc1cccc(OCc2cc(/C=N/NC(=O)c3nc(Cl)c(Cl)c(N)c3Cl)ccc2OC)c1", "inhibition": "55.4% (active)"}, {"smiles": "CCN1CCC(=NNC(=O)c2ccc(C)c([N+](=O)[O-])c2)CC1", "inhibition": "1.5%"}, {"smiles": "COc1ccc([N+](=O)[O-])cc1NC(=O)CCc1ccccc1", "inhibition": "63.7% (active)"}, {"smiles": "CCN(CC)CCCNC(=O)CCc1ccccc1", "inhibition": "7.3%"}, {"smiles": "COc1ccc(OC)c(NC(=O)CC(Cc2ccccc2OC)C(=O)O)c1", "note": "(stereo not drawn)", "inhibition": "1.6%"}, {"smiles": "CCn1ncc(Br)c1C(=O)Nc1cc(C)ccc1F", "inhibition": "24%"}, {"smiles": "Cc1cc([N+](=O)[O-])ccc1NCc1cccc([N+](=O)[O-])c1", "inhibition": "-3.5%"}, {"smiles": "Cc1ccc(F)c(NC(=O)CCc2ccccc2)c1", "inhibition": "65.2% (active)"}, {"smiles": "CCC(C)(C)c1ccc(Oc2ccc(NC(=O)COC(=O)C3=COCCO3)cc2)cc1", "inhibition": "49.9%"}, {"smiles": "Cc1ccc(C(=O)N/C(=C/c2ccco2)C(=O)NCCc2c[nH]c3ccccc23)cc1C", "inhibition": "39.8%"}, {"smiles": "CCOC(=O)N1CCN(C(=O)C2CCN(c3ncnc4c3sc3cccc(F)c34)CC2)CC1", "inhibition": "24.8%"}, {"smiles": "CC1=C2C(=O)OC(c3ccoc3)C2(C)CCC1", "note": "(stereo not drawn)", "inhibition": "78.1% (active)"}, {"smiles": "CC(C)C(=O)N1c2ccccc2NC2=C(C(=O)CCC2)C1c1ccc(N(C)C)cc1", "note": "(stereo not drawn)", "inhibition": "8.1%"}, {"smiles": "COC(=O)C(C)C1Sc2ccccc2NC1=O", "note": "(stereo not drawn)", "inhibition": "44.9%"}, {"smiles": "O=C(COc1ccc(Cl)cc1)N1CCN(S(=O)(=O)c2ccc(Cl)cc2)CC1", "inhibition": "-21%"}, {"smiles": "CC(=O)Nc1ccc(S(=O)(=O)NCCc2ccccc2)cc1", "inhibition": "90.7% (active)"}, {"smiles": "O=C(COc1ccc(S(=O)(=O)NCCc2ccccc2)cc1)N1CCCC1", "inhibition": "81.4% (active)"}, {"smiles": "Cn1c(=O)c(=O)n(C)c2cc(S(=O)(=O)NCCc3ccccc3)ccc21", "inhibition": "6.1%"}, {"smiles": "COC(=O)[C@H](Cc1ccccc1)NC(=O)Nc1ccc(S(N)(=O)=O)cc1", "inhibition": "-4.1%"}, {"smiles": "O=C(COc1ccc(/C=N/NS(=O)(=O)c2ccccc2)cc1)NCCc1ccccc1", "inhibition": "-0.6%"}, {"smiles": "O=S(=O)(O)c1nc2ccccc2n1Cc1ccc(Cl)cc1", "inhibition": "2.7%"}, {"smiles": "CCOC(=O)c1cnc(SCC(=O)NCc2ccco2)nc1N", "inhibition": "-1.2%"}, {"smiles": "O=S(=O)(NCc1cccnc1)c1ccc(Br)s1", "inhibition": "60.4% (active)"}, {"smiles": "Cc1ccc(C(c2nnnn2CS(=O)(=O)c2ccc(C)cc2)N2CCC(C)CC2)cc1", "note": "(stereo not drawn)", "inhibition": "3.8%"}, {"smiles": "CC(C)Cn1cnc2c1c(=O)n(CC(O)c1ccccc1)c(=O)n2CC(C)C", "note": "(stereo not drawn)", "inhibition": "58.8% (active)"}, {"smiles": "COc1cc(OC)c(C(=O)NC2CC(C)(C)NC(C)(C)C2)cc1OC", "inhibition": "-7.8%"}, {"smiles": "COc1ccc(Cn2cccc(NC(=O)Nc3ccc(C#N)cc3)c2=O)cc1", "inhibition": "5.5%"}, {"smiles": "CCN1CCN(Cc2nc3c(c(=O)n(C)c(=O)n3C)n2CC(=O)c2ccccc2)CC1", "inhibition": "4.3%"}, {"smiles": "COc1ccc(OC)c(C(c2nnnn2C(C)(C)C)N2CCc3ccccc3C2)c1", "note": "(stereo not drawn)", "inhibition": "94.8% (active)"}, {"smiles": "CC(Sc1nnc(Cc2ccc([N+](=O)[O-])cc2)o1)C(N)=O", "note": "(stereo not drawn)", "inhibition": "16.6%"}, {"smiles": "O=C1c2ccccc2C(=O)N1CCc1nn[nH]n1", "inhibition": "-6.8%"}, {"smiles": "COc1ccc2[nH]c(=O)c(-c3noc(-c4ccc(F)cc4)n3)cc2c1", "inhibition": "-20.6%"}, {"smiles": "Cc1ccc(OCC(=O)Nc2ccc(-c3nnc(-c4ccco4)o3)cc2)cc1", "inhibition": "44.4%"}, {"smiles": "CCOC(=O)c1oc2ccccc2c1NC(=O)c1cccs1", "inhibition": "5.8%"}, {"smiles": "O=C(CCCCn1c(=O)[nH]c2ccccc2c1=O)NCc1ccc2c(c1)OCO2", "inhibition": "28%"}, {"smiles": "O=C(NCCc1ccccn1)c1cc(C(=O)C2CCCCC2)c[nH]1", "inhibition": "-1.5%"}, {"smiles": "C=C(C)CSc1nnc(-c2ccc(C)cc2)n1N", "inhibition": "17%"}, {"smiles": "CC(C)(C)NC(=O)CN(Cc1cccs1)C(=O)CNS(=O)(=O)c1ccccc1", "inhibition": "4.4%"}, {"smiles": "Cn1c(=O)[nH]c(=O)c2c1nc(N(CCO)Cc1ccccc1)n2Cc1ccccc1Cl", "inhibition": "9.3%"}, {"smiles": "CCCOc1ccc2c3c(c(=O)oc2c1OCCC)CCC3", "inhibition": "49.9%"}, {"smiles": "Cc1nn(Cc2ccc(C(=O)N3N=C(C(F)F)CC3(O)C(F)F)cc2)c(C)c1[N+](=O)[O-]", "note": "(stereo not drawn)", "inhibition": "10%"}, {"smiles": "COC(=O)C(CC(=O)Nc1cc(C)ccc1C)Nc1ccccc1OC", "note": "(stereo not drawn)", "inhibition": "15.3%"}, {"smiles": "COc1ccc(-c2noc(-c3cccc(OC)c3OC)n2)cc1OC", "inhibition": "22.7%"}, {"smiles": "Cc1cccc(N2CCN(S(=O)(=O)c3ccc4[nH]c(=O)c(=O)[nH]c4c3)CC2C)c1", "note": "(stereo not drawn)", "inhibition": "19.7%"}, {"smiles": "C=CCNc1nnc(SCC(=O)N2CCCCC2)c2ccccc12", "inhibition": "50.6% (active)"}, {"smiles": "Cc1noc(C)c1S(=O)(=O)NCCc1ccc(S(N)(=O)=O)cc1", "inhibition": "-13.5%"}, {"smiles": "O=c1c2ccccc2c(-c2ccc(Br)cc2)nn1Cc1ccccc1", "inhibition": "33%"}, {"smiles": "CC(C)OC(=O)CN1C(=O)c2ccccc2C1=O", "inhibition": "24%"}, {"smiles": "COc1ccccc1N1CCN(C(=O)CSc2nnc(-c3ccoc3C)o2)CC1", "inhibition": "17.4%"}, {"smiles": "COc1ccc(OC(C)C(=O)Nc2cccnc2)cc1", "note": "(stereo not drawn)", "inhibition": "7.1%"}, {"smiles": "CCC(C)NC(=O)CCCc1ccccc1", "note": "(stereo not drawn)", "inhibition": "58.1% (active)"}]}]}
